From PubChem BioAssay
Rows were chosen to be rich in hits. Some 2.4% of all compounds tested hit in one or more screens of this group.
POLB inh: qHTS Assay for Inhibitors of DNA Polymerase Beta. P06746. 340,000 tested, 1.3% active. Potency, µM (highest dose often 114 µM), for the others: at the highest dose activity change, negative = inhibition, usual class: inhibitors. Pol beta primer extension/strand displacement, fluorescence kinetic. AID 485314, 2010; also: % is scaled to controls: 0 for no effect and ±100 for the full control effect
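Values derive from four-parameter Hill fits of normalized kinetic data: reads at 0 and 10 min following addition of 50 nM substrate to 10 nM Pol beta preincubated 15 min with compound.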
APEX1 inh: qHTS Assay for Inhibitors of the Human Apurinic/apyrimidinic Endonuclease 1 (APE1); DNA repair nuclease/redox regulator APEX1 (Homo sapiens), P27695; recombinant APE1, TAMRA/BHQ-2 abasic DNA cleavage fluorescence; Potency, µM (series often up to 65.8 µM), without a hit: at the highest dose activity change, negative = inhibition, hits mostly inhibitors; 350,000 tested, 0.35% active;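 also: plate controls were vehicle for no effect and reference inhibitor for full effect; nearly all actives have a fitted effect of over 55% in size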
Target sequence (P27695 whole entry, looked up): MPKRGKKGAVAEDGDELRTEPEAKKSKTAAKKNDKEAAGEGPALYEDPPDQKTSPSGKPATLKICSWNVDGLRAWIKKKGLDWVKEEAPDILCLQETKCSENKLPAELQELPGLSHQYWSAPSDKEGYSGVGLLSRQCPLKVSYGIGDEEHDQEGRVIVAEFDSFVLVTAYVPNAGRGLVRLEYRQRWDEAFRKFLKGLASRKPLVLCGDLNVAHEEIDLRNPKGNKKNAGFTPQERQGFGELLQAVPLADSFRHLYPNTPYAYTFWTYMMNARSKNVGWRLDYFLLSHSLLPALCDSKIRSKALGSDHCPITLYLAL
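APE1 at 0.75 nM final was preincubated with compound 15 min at room temperature, then 50 nM double-stranded THF abasic-site substrate (5'-TAMRA/3'-BHQ-2) was added. Fluorescence (ex 525/em 598 nm) was read kinetically; third-minus-first read gave activity.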
POLH inh: qHTS for Inhibitors of Polymerase Eta | DNA polymerase eta (Homo sapiens), Q9Y253 | recombinant Pol eta, fluorescent DNA replication assay | Potency, µM (top dose mostly 114 µM), for inactives: at the top dose activity change, negative = inhibition, actives largely listed as inhibitors | 390,000 tested, 1.2% active; also: % is scaled to controls: 0 for no effect and ±100 for the full control effect
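Fluorescent replication assay: 50 nM final substrate added after a 15 min room-temperature compound preincubation with 10 nM enzyme. Signal taken at 0 min and again at 10 min.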
Pol iota inh: qHTS for Inhibitors of Polymerase Iota. DNA polymerase iota (Homo sapiens), Q9UNA4. Pol iota fluorescent replication assay, 10 min. Potency, µM (titrated, usually from 115 µM), for inactives: at the top dose activity, negative = inhibition, hits mostly inhibitors. 390,000 tested, 1% active. AID 588590, 2011
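Fluorescent replication assay read twice, at 0 min and 10 min after adding 50 nM (final) substrate. Enzyme (10 nM) and compounds were first incubated 15 min at room temperature; enzyme-free buffer wells were negative controls.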
GLS inh: qHTS for Inhibitors of Glutaminase (GLS) | AID 624170, 2012 | 410,000 tested, 0.21% active | Potency, µM (doses to about 45.5 µM), inactives show top-dose activity change, negative = inhibition, actives largely listed as inhibitors | Glutaminase kidney isoform, mitochondrial (Homo sapiens), O94925 | GLS enzymatic activity, qHTS titration; also: % is scaled to controls: 0 for no effect and ±100 for the full control effect
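Read-out is an Amplex red fluorescence increase coupled through glutamate oxidase and HRP, measured before and after 30 min room-temperature incubation. hKGA is in 45 mM KH2PO4 (pH 8.2) with 0.02% Tween-20; glutamine added as 1mM solution.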
POLK inh: qHTS for Inhibitors of Polymerase Kappa. purified Pol kappa, fluorescent DNA synthesis assay, 10 min. Potency, µM (highest dose often 107 µM), inactives show at the top dose activity, negative = inhibition, actives largely listed as inhibitors. 400,000 tested, 0.53% active. AID 588579, 2011; also: % is scaled to controls: 0 for no effect and ±100 for the full control effect
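Enzyme at 10 nM met test compounds for 15 min at room temperature. Substrate addition (50 nM final) began the reaction, which was monitored by fluorescence at 0 and 10 min.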
* hit, by the source's call; [ ] = dose if it differs, or a comment. Calls follow the shape of the dose curve; as a rule, active = well fitted curve in the direction sought with a large enough effect; inconclusive = small, poorly fitted or top-dose-only effect, or another doubt; inactive = no such curve, though single readings can be large; an effect the other way counts as inactive or inconclusive. Potency is read from the fitted curve at half-maximal effect.

Cc1n[nH]c(C)c1Sc1ccccc1N=Cc1cc(Cl)cc([N+](=O)[O-])c1O was read as POLB inh inconclusive, APEX1 inh 0%, POLH inh -12%, Pol iota inh 25µM*, GLS inh inconclusive and POLK inh inconclusive.
For CC(C)CC(=O)N=C1SC2CS(=O)(=O)CC2N1Cc1ccccc1 (stereo unspecified) the results were POLB inh 2%, APEX1 inh 1%, POLH inh -4%, Pol iota inh 55%, GLS inh 1% and POLK inh -8%.
`COc1ccc(N=C2NC(=O)/C(=C/c3ccc(O)c(OC)c3)S2)cc1` gave POLB inh 40µM*, APEX1 inh -7%, POLH inh inconclusive, Pol iota inh inconclusive, GLS inh 17% and POLK inh -29%.
`COc1cccc(/C=N/NC(=O)c2ccc(COc3ccc(Cl)cc3Cl)o2)c1` gave POLB inh 8%, APEX1 inh -4%, POLH inh -2%, Pol iota inh 6%, GLS inh -6% and POLK inh -3%.
Cc1cccc(CN(CC(=O)N/N=C/c2ccco2)S(=O)(=O)c2ccc(Cl)cc2)c1 was read as POLB inh inconclusive, APEX1 inh -4%, POLH inh 28µM*, Pol iota inh inconclusive, GLS inh -2% and POLK inh -32%.
Screening COc1cc(NCCCCC(C)N)c2nccc(C)c2c1 (stereo unspecified) returned POLH inh -12% and GLS inh 7%.
Screening COC(=O)CCC(=O)OC1(C)C(=O)C=C2C=C(c3ccc(C#N)cc3)OC=C2C1=O (stereo unspecified) returned APEX1 inh -3%.
Screening COCC(C)n1c(SCC(=O)N(C)C2CCS(=O)(=O)C2)nc2ccccc2c1=O (stereo unspecified) returned POLB inh 38%, APEX1 inh 14%, POLH inh -15%, Pol iota inh 213%, GLS inh 3% and POLK inh -3%.
For CCOc1ccc(NS(=O)(=O)c2ccc3[nH]cc(C(=O)NCc4ccccc4)c(=O)c3c2)cc1 the results were POLB inh 11µM*, POLH inh inconclusive, Pol iota inh 89µM*, GLS inh -9% and POLK inh -34%.
CCN(CC)C(=O)c1ccc(COc2ccc(Cl)c(C)c2)o1 was read as POLB inh 89µM*, APEX1 inh 28%, POLH inh -22%, Pol iota inh 27%, GLS inh 9% and POLK inh 0%.
OCCCN=c1cc(-c2ccccc2)oc2ccc(Cl)cc12 was read as POLB inh 45µM*, APEX1 inh 5%, POLH inh -12%, Pol iota inh inconclusive, GLS inh 5% and POLK inh -8%.
Screening O=C1COC(c2ccccc2)C2CCCCN12 (stereo unspecified) returned POLB inh 59%, APEX1 inh -2%, POLH inh -1%, Pol iota inh 17%, GLS inh -2% and POLK inh 0%.
For Cc1c(Cl)cccc1NC(=O)CNc1cccc(S(=O)(=O)N(C)C)c1 the results were POLB inh 79µM*, APEX1 inh -48%, POLH inh -11%, Pol iota inh 11%, GLS inh 9% and POLK inh -6%.
For COCCCN(C(=O)c1cc2c(s1)CCC2)c1c(N)n(Cc2ccccc2)c(=O)[nH]c1=O the results were POLB inh 13µM*, APEX1 inh inconclusive, POLH inh inconclusive, Pol iota inh 32µM*, GLS inh -1% and POLK inh inconclusive.
`O=C(COC(=O)CCSc1ccccc1)Nc1ccccc1` gave APEX1 inh 24%, POLH inh -10%, Pol iota inh -19%, GLS inh -1% and POLK inh 9%.
`NC1=NC(=O)C(=Cc2ccccc2)S1` gave POLH inh -7%, Pol iota inh -18%, GLS inh 5% and POLK inh -12%.
O=c1ccc2cc(S(=O)(=O)NCc3ccc(Cl)cc3)ccc2[nH]1 was read as POLB inh 11µM*, POLH inh 3%, Pol iota inh inconclusive, GLS inh -1% and POLK inh inconclusive.
`Cc1cc2cc3c(cc2nc1SCC(=O)N1CCN(C(=O)c2ccco2)CC1)OCO3` gave POLB inh inconclusive, APEX1 inh -7%, POLH inh 5%, Pol iota inh 71µM*, GLS inh -8% and POLK inh -24%.
`Cc1nc(NC2=NCN(Cc3cccnc3)CN2)nc2ccccc12` gave POLB inh 20%, APEX1 inh 2%, POLH inh -9%, Pol iota inh 7%, GLS inh -14% and POLK inh -4%.
Screening COc1cc(C(C#N)N2CCC(c3ccccc3)=N2)ccc1O (stereo unspecified) returned POLB inh -21%, APEX1 inh -5%, POLH inh -27%, Pol iota inh 97%, GLS inh 10µM* and POLK inh 8%.
Screening COc1ccc2c3c(c(=O)oc2c1)C1O[C@](c2ccsc2)(Cc2ccccc21)O3 returned POLB inh -23%[22.9 µM] and APEX1 inh -33%[12.4 µM].
`Cc1cc(=O)[nH]c2c(N=Nc3ccc(O)cc3)c(N)nn12` gave POLB inh 2%, APEX1 inh inconclusive, POLH inh -18%, Pol iota inh inconclusive, GLS inh 34% and POLK inh 89µM*.
For Cc1ccc(C(=O)NNc2ncnc3c2cnn3C)cc1 the results were POLB inh 47%, APEX1 inh inconclusive, POLH inh -2%, Pol iota inh -6%, GLS inh 5µM* and POLK inh -4%.
`COc1cc(CNc2ccc(N3CCN(C(C)=O)CC3)cc2)ccc1OCc1ccccc1` gave POLB inh 25%, APEX1 inh -6%, POLH inh -7%, Pol iota inh 137%, GLS inh 13µM* and POLK inh -9%.
Screening O=c1c(=O)n(-c2cccc(Cl)c2)ccn1Cc1cccc(F)c1 returned POLB inh 32µM*, POLH inh -13%, Pol iota inh 9%, GLS inh 4% and POLK inh -25%.
